Screening data (PubChem BioAssay)
PME-1 inh = blocks human protein phosphatase methylesterase 1; Q9Y570; recombinant PME-1, FP-Rh probe fluorescence polarization; inhibition, % at 5.9 µM; hit rate 0.53% among 320,000; AID 2130;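 active = inhibition above the campaign mean of all compounds plus 3 SD, cut at about 26% in these data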;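 also: competitive labeling of PME-1 active site by serine hydrolase directed probe; 0% = PME-1 with DMSO and 100% = wells lacking PME-1 enzyme; inhibitors block probe labeling so polarization falls and inhibition rises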
Target sequence (Q9Y570 whole entry, looked up): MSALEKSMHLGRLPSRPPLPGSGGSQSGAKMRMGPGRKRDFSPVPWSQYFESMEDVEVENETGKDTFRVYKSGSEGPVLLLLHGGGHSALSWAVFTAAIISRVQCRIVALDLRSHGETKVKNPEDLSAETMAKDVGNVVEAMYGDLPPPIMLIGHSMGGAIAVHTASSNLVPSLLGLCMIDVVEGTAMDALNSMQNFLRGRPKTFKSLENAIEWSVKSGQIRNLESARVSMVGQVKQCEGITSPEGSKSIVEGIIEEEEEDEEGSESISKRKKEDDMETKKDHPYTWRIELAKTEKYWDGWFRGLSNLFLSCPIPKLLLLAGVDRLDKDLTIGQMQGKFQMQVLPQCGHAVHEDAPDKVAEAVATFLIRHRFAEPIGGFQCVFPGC
PAFAH1B2 inh = blocks human PAF acetylhydrolase 1b catalytic subunit 2 | P68402 | recombinant PAFAH1B2, FP-rhodamine activity probe, fluorescence polarization | inhibition, % at 3.39 µM | hit rate 1.2% among 340,000;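 active = inhibition above the mean of all tested compounds plus 3 SD, cut at about 24% in these data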;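 also: 0% = enzyme with DMSO and 100% = wells lacking PAFAH1B2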
pPAFAH inh = inhibitors of human plasma PAF acetylhydrolase (pPAFAH) | recombinant pPAFAH, FP-rhodamine probe fluorescence polarization | inhibition, % at 3.39 µM | hit rate 1.5% among 330,000;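 active = inhibition above the mean inhibition across the screen plus 3 SD, cut at about 25% in these data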;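 also: inhibitors block binding of the rhodamine activity-based probe so polarization drops; 0% = enzyme with DMSO and 100% = wells lacking pPAFAH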
PAFAH1B3 FP inh = blocks human PAF acetylhydrolase 1B catalytic subunit 3; Q15102; recombinant PAFAH1B3, FP-rhodamine probe, fluorescence polarization; inhibition, % at 3.39 µM; hit rate 0.28% among 340,000;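 active = inhibition above the screen-wide average of all tested compounds plus 3 SD, cut at about 25% in these data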;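 also: 0% = enzyme with DMSO only and 100% = wells lacking PAFAH1B3 protein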
Target sequence (Q15102 whole entry, looked up): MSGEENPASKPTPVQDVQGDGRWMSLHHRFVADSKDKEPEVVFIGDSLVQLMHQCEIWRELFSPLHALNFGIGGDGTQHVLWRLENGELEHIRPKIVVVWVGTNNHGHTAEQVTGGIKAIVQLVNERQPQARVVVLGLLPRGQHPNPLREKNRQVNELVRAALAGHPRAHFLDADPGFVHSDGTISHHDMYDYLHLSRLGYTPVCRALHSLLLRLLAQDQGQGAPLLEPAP
PAFAH2 FP inh = PAFAH2 (human) inhibition | inhibition, % at 3.39 µM | recombinant PAFAH2, FP-rhodamine activity probe, fluorescence polarization | hit rate 0.99% among 340,000 | Q99487 | AID 492956;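 active = inhibition above the mean over all tested compounds plus 3 SD, cut at about 30% in these data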;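 also: inhibitors block probe labeling of enzyme so polarization drops; 0% = enzyme with DMSO and 100% = wells lacking PAFAH2 protein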
Fam108B counter = blocks mouse Fam108B hydrolase in RBBP9 counter-screen | recombinant Fam108B, FP-Rh probe fluorescence polarization | inhibition, % at 9.51 µM | hit rate 0.33% among 300,000 | AID 1947;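 active = inhibition above the screen mean inhibition plus 3 SD, computed separately per campaign, cut at about 18% in these data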;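 also: inhibitors lower polarization as less probe binds the enzyme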
PAFAH2 confirm = confirmation of human PAFAH2 inhibitors; shares compounds with PAFAH2 FP inh; recombinant PAFAH2, FP-rhodamine activity probe, fluorescence polarization; inhibition, % at 3.39 µM; hit rate 65% among 2,300;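 active = mean inhibition over three repeats above a set limit taken from the earlier primary screen, cut at about 30% in these data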;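 also: inhibitor blocks binding of rhodamine activity probe so polarization falls; 0% = enzyme with DMSO and 100% = wells lacking PAFAH2 protein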
* marks the source's active call; other numbers are inactive results; nt = no result shown. Shown are actives, neighbours in structure and some others; about 2.9% of the full set was active somewhere.

SMILES	PME-1 inh	PAFAH1B2 inh	pPAFAH inh	PAFAH1B3 FP inh	PAFAH2 FP inh	Fam108B counter	PAFAH2 confirm
COc1cc2cc(Oc3ccc4ccc(=O)oc4c3)c(=O)oc2cc1OC1OC(COC(=O)CC(C)(O)CC(=O)O)C(O)C(O)C1O (stereo not given)	0	0	7	14	10	0	nt
CCN(CC(=O)Nc1ccc2c(c1)OCCO2)C(=O)c1ccccc1Br	nt	6	3	4	-2	nt	nt
CCCC(Oc1ccc(Br)cc1)c1nc2c3cc(OC)c(OC)cc3nc(=S)n2[nH]1 (stereo not given)	-2	15	10	13	33*	4	22
Cc1cc(C(=O)OCC(=O)Nc2ccccc2F)c(C)o1	0	0	4	9	39*	-2	32*
Cc1ccc(C)c(SCC(=O)NCc2ccco2)c1	11	7	-4	3	0	-3	nt
COc1ccccc1/C=C/C(=O)OCC(=O)Nc1c(F)cccc1F	-4	-2	12	3	53*	2	63*
CCCCNC(=O)O[C@H]1C[C@@H]2CCN3C(=O)CCC[C@H]([C@H]1Cc1ccccc1)[C@H]23	-2	0	6	2	-2	1	nt
COc1ccc(C(=O)NC(CCSC)C(=O)NC2CC2)cc1 (stereo not given)	0	5	-1	4	-3	nt	nt
CCOc1ccc(C(CC(=O)O)NC(=O)COc2ccccc2OC)cc1OC (stereo not given)	0	4	4	0	-7	-2	nt
O=C(COC(=O)C1=COCCO1)Nc1ccccc1	0	4	7	1	79*	3	68*
Cn1c(SCC(=O)NCc2ccccc2)nc2c([nH]c3ccccc32)c1=O	-7	nt	-1	nt	nt	-2	nt
Cc1ccc(S(=O)(=O)c2cc(Nc3ccccc3)ccc2O)cc1	5	4	19	-1	18	4	nt
CCc1ccc(NC(=O)CSc2nc3ccccc3c(=O)n2CCCC(=O)NCCCN2CCOCC2)cc1	-4	3	3	6	196*	-2	2
CCN(CC)c1ccc(S(=O)(=O)N2CCOCC2)cc1NC(=O)COC(=O)/C=C/c1ccc(O)c(OC)c1	nt	0	nt	3	65*	nt	66*
CCOc1ccc(/C=N/NC(=O)CC(=O)Nc2ccc(Cl)c(Cl)c2)cc1	-34	-5	-6	-14	-14	-16	nt
CC(C)Sc1ccc(C(=O)Nc2ccc(F)cc2F)cn1	-1	7	-1	0	-5	-3	nt
CCS(=O)(=O)c1ccc(O)c(NC(=O)Nc2ccccc2OC)c1	-5	0	15	8	47*	1	59*
Cc1ccc(NS(=O)(=O)c2ccc(N/N=C/c3ccncc3)c([N+](=O)[O-])c2)c(C)c1	-5	-2	24	-6	7	-2	nt
COc1ccc(C(=O)NC23CC4CC(CC(C4)C2)C3)cc1	-2	9	0	5	12	-1	nt
CCc1ccccc1NC(=O)COC(=O)C1C2CC3OC(=O)C1C3C2 (stereo not given)	3	1	0	5	40*	2	31*
O=C(c1cc(-c2cccc(O)c2)on1)N1CCCCCC1	0	5	7	-6	0	1	nt
CCNc1ccc(C(=O)OCC(=O)NC(C)c2ccccc2)cc1[N+](=O)[O-] (stereo not given)	12	9	5	9	83*	-2	73*
COc1ccc(C(=O)O)cc1S(=O)(=O)NCc1ccncc1	nt	2	1	-3	9	nt	nt
Cc1cccc(NC(=O)COC(=O)c2cccc(S(=O)(=O)N3CCCCCC3)c2)c1	-17	3	20	-6	74*	nt	63*
CC(=O)Oc1ccc(/C=C/c2nc3ccccc3c(=O)o2)cc1	-36	7	-5	9	50*	-2	57*
SMILES	PME-1 inh	PAFAH1B2 inh	pPAFAH inh	PAFAH1B3 FP inh	PAFAH2 FP inh	Fam108B counter	PAFAH2 confirm
Cc1cccc(C(=O)OCC(=O)N2CCCCCC2)c1O	-9	5	3	0	3	nt	nt
CSCCC(NS(=O)(=O)c1ccc(Cl)c(Cl)c1)C(=O)O (stereo not given)	-5	13	-9	3	68*	-6	71*
Cc1ccc(-c2c(C#N)c(N)n3c(nc4ccccc43)c2C#N)cc1	-1	5	13	5	46*	-6	34*
CCN(C[C@H]1N[C@@](Cc2ccccc2)(C(=O)OC)[C@H]2C(=O)N(C)C(=O)[C@@H]12)S(=O)(=O)c1ccc(C(C)(C)C)cc1	nt	9	2	7	6	nt	nt
CC1CCN(C(=O)COC(=O)c2ccc3c(c2)OCCO3)CC1	nt	4	12	10	46*	nt	30*
O=C(NCC(c1ccco1)N1CCN(c2ccc(F)cc2)CC1)OCc1ccccc1 (stereo not given)	-12	-6	7	-4	2	-7	nt
O=C(COC(=O)c1ccc2c(c1)OCO2)Nc1cccc(F)c1	1	0	7	-3	81*	nt	84*
Nc1ncnc2c1ncn2[C@@H]1O[C@H](CN2CCCS2(=O)=O)[C@@H](O)[C@H]1O	nt	3	2	-4	0	nt	nt
COc1ccccc1-n1cc(CN2CCN(CC(C)C)C(CCO)C2)cn1 (stereo not given)	-3	-2	-1	5	-2	5	nt
C/C(=N\NC(=O)c1ccccn1)C12CC3CC(CC(C3)C1)C2	-2	17	4	1	38*	-4	21
O=[N+]([O-])c1ccc(-c2csc(N/N=C/c3cccnc3)n2)cc1	6	7	3	10	-2	3	nt
CC(=O)N1C(C)(C)CC(=NOC(=O)c2ccccc2)CC1(C)C	-2	4	6	9	67*	-2	57*
C=CC(C)(C)c1c2occc2c(O)c2ccc(=O)oc12	nt	9	2	-3	1	nt	nt
CCOc1ccc(NS(=O)(=O)c2ccc3[nH]c(=O)[nH]c3c2)cc1	1	2	20	4	1	-1	nt
COc1cccc(C(=O)OCn2nnc3ccccc3c2=O)c1	-1	7	1	9	37*	0	21
CCN(CC)c1ccc(C(=O)OCC(=O)Nc2sccc2C#N)cc1	-2	-3	9	-6	47*	-3	54*
COc1ccc(C(=O)NCC(=O)OCC(=O)Nc2ccc(C)c(S(=O)(=O)N(C)C)c2)cc1OC	2	5	-3	5	41*	-3	23
O=C(COC(=O)c1c(F)cccc1Cl)NCC1CCCCC1	nt	3	13	13	60*	nt	43*
O=C(COC(=O)C1=COCCO1)Nc1cc(S(=O)(=O)N2CCCCC2)ccc1Cl	6	2	7	7	57*	3	41*
COc1cccc(CN2CCC(n3nccc3NC(=O)CCCc3ccccc3)CC2)c1	7	3	2	9	2	-3	nt
